Structures are written as SMILES. This is part of a sample that, as a whole, favours compounds with a hit. Of some 83,000 tested, about 20% had one in any assay.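 How to read the values: 0–100, growth inhibition (40 = 60% inhibited); 0, no net growth; -100 to 0, cell death (-40 = 40% of starting cells died; -100 = all dead).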 A number with no mark means an inactive call. Activity calls are given as the source filed them. Rule for the calls: active = growth percent below 10; inactive = the rest.

Some test systems named below: NCI-H23 lung; NCI-H226 lung; NCI-H322M lung; HOP-62 NSCLC; NCI-H460 lung; HOP-92 NSCLC; NCI-H522 lung; A549/ATCC NSCLC; 786-0 renal; COLO 205 colon; DU-145 prostate; K-562 leukemia; MALME-3M melanoma; MDA-MB-231 breast; RXF 393 renal; SF-268 CNS; SF-295 CNS; SF-539 CNS; UACC-257 melanoma; M14 melanoma.
Holding throughout (assay): NCI-60 one-dose screen, 48 h (100 = growth as untreated, 0 = no growth, -100 = all killed)
Common to all, as to conditions: 10 µM unless noted

Consider `COc1cc2ncnc(Nc3ccc(F)c(Cl)c3)c2cc1OCC(=O)N1CCN(c2ccc(F)cc2)CC1`, for which the growth is 97% in the assay with NCI-H23 lung; 96.3% in the assay with NCI-H226 lung; 36.5% with NCI-H322M lung; 95.2% in the assay on HOP-62 NSCLC; 101% with NCI-H460 lung; 87.9% with HOP-92 NSCLC. For the same molecule, the growth in the assay with NCI-H522 lung was 72.2%; with A549/ATCC NSCLC, 79.7%; in the assay on 786-0 renal, 79%; in the assay with COLO 205 colon, 101%; in the assay with DU-145 prostate, 60.5%; in the assay on K-562 leukemia, 83.6%. For the same molecule, the growth was 92.2% in the assay on MALME-3M melanoma; 79.3% in the assay with MDA-MB-231 breast; 103% with RXF 393 renal; 79.5% in the assay with SF-268 CNS; 94.1% with SF-295 CNS; 100% with SF-539 CNS. Also, the growth in the assay on UACC-257 melanoma is 114%; with M14 melanoma it was 81.3%.
On to `C[C@H]1[C@H](C)CC[C@]2(C(=O)O)CC[C@]3(C)C(=CC[C@@H]4[C@@]5(C)C[C@@H](Cc6cn([C@@H]7O[C@H](CO)[C@@H](O)[C@H](O)[C@H]7O)nn6)[C@H](O)C(C)(C)[C@@H]5CC[C@]43C)[C@H]12`, for which the growth in the assay with NCI-H23 lung is 97.7%; with NCI-H226 lung, 94.3%; with NCI-H322M lung it was 102%; in the assay with HOP-62 NSCLC it was 88.9%; with NCI-H460 lung, 107%; in the assay with HOP-92 NSCLC, 95.6%. Further, the growth with NCI-H522 lung is 103%; with A549/ATCC NSCLC it was 89%; with 786-0 renal, 94.6%; in the assay on COLO 205 colon, 105%; in the assay on DU-145 prostate, 105%; in the assay on K-562 leukemia it was 95.4%. Besides, the growth in the assay with MALME-3M melanoma was 108%; in the assay with MDA-MB-231 breast, 102%; in the assay on RXF 393 renal, 118%; in the assay with SF-268 CNS, 103%; with SF-295 CNS, 98.8%; in the assay on SF-539 CNS it was 109%. Further, the values for the growth in the assay with UACC-257 melanoma and with M14 melanoma were 90.2% and 93.9%, respectively.
Take `Cn1cc(-c2csc(-c3cn(C)c4ccc(Br)cc34)n2)c2cnccc21`: the growth was -28.7% (active) with NCI-H23 lung; 102% with NCI-H226 lung; -32.6% (active) in the assay with NCI-H322M lung; -79% (active) in the assay on HOP-62 NSCLC; -76.4% (active) in the assay on NCI-H460 lung; -90.9% (active) with HOP-92 NSCLC. Also, the growth with NCI-H522 lung was -67.5% (active); in the assay on A549/ATCC NSCLC it was -75.1% (active); in the assay with 786-0 renal, -92.4% (active); in the assay on COLO 205 colon it was -77.8% (active); in the assay with DU-145 prostate, -88.6% (active); with K-562 leukemia, -67% (active). Moreover, the growth is -91.3% (active) in the assay with MALME-3M melanoma; -84.7% (active) in the assay on MDA-MB-231 breast; -87.2% (active) in the assay with RXF 393 renal; -73.8% (active) in the assay on SF-268 CNS; -78.2% (active) with SF-295 CNS; -93.1% (active) in the assay on SF-539 CNS. The growth was -23.2% (active) in the assay with UACC-257 melanoma and -80.4% (active) in the assay on M14 melanoma.
For `CCN(CC)c1ccc(/C=C\c2cc(C)c3cc(C)ccc3n2)cc1`, the growth was 30.3% in the assay with NCI-H23 lung; 59.5% in the assay with NCI-H226 lung; 83% with NCI-H322M lung; 45.6% in the assay with HOP-62 NSCLC; 16.8% in the assay with NCI-H460 lung; -10.9% (active) in the assay with HOP-92 NSCLC. Moreover, the growth in the assay with NCI-H522 lung was 28.6%; in the assay with A549/ATCC NSCLC, 31.9%; with 786-0 renal, 2.99% (active); in the assay on COLO 205 colon it was 50%; in the assay with DU-145 prostate, 61.5%; in the assay on K-562 leukemia it was 13.1%. The growth with MALME-3M melanoma is 32.9%; in the assay with MDA-MB-231 breast, 54.2%; with RXF 393 renal, 16.1%; in the assay on SF-268 CNS it was 40.2%; with SF-295 CNS, 24.4%; in the assay with SF-539 CNS it was 20.1%. Also, the figures for the growth in the assay with UACC-257 melanoma and in the assay on M14 melanoma were 24.4% and 15.9%, respectively.
On to `Cc1ccc(-c2csc(NC(=O)N3CCN(c4cc5c(cc4F)c(=O)c(C(=O)O)cn5C4CC4)CC3)n2)cc1`, for which the growth is 4.84% (active) in the assay on NCI-H23 lung; 14.5% in the assay on NCI-H226 lung; 9.12% (active) with NCI-H322M lung; 12.6% in the assay with HOP-62 NSCLC; 19.6% in the assay with NCI-H460 lung; -12.6% (active) in the assay with HOP-92 NSCLC. Moreover, the growth in the assay on NCI-H522 lung is -5.07% (active); with A549/ATCC NSCLC, 11.1%; with 786-0 renal it was 28.9%; in the assay on COLO 205 colon, 11.9%; in the assay on DU-145 prostate, 16.3%; in the assay with K-562 leukemia, 17.1%. The growth in the assay on MALME-3M melanoma is -3.8% (active); in the assay with MDA-MB-231 breast, 17.5%; in the assay with RXF 393 renal, 26.6%; with SF-268 CNS, 24.3%; in the assay on SF-295 CNS, 4.88% (active); in the assay on SF-539 CNS it was 26.7%. The growth in the assay on UACC-257 melanoma was -4.73% (active); in the assay with M14 melanoma, 20%.
On to `OC(c1ccccc1)(c1ccccc1)c1ccccc1-c1ccccc1`, for which the growth in the assay on NCI-H23 lung was 83.9%; in the assay on NCI-H226 lung, 91.9%; in the assay with NCI-H322M lung it was 101%; with HOP-62 NSCLC it was 90.4%; in the assay with NCI-H460 lung, 93.1%; in the assay with HOP-92 NSCLC it was 67.1%. The growth with NCI-H522 lung was 75.9%; with A549/ATCC NSCLC, 81.8%; in the assay on 786-0 renal, 95.9%; with COLO 205 colon it was 81%; with DU-145 prostate, 96.2%; in the assay with K-562 leukemia it was 96.5%. The growth with MALME-3M melanoma is 120%; in the assay with MDA-MB-231 breast, 84.4%; in the assay with RXF 393 renal, 103%; in the assay with SF-268 CNS, 90.6%; in the assay on SF-295 CNS it was 109%; in the assay with SF-539 CNS it was 112%. Also, the growth with UACC-257 melanoma is 101%; with M14 melanoma, 99.4%.
Consider `CCCCCCCCCCCCCCCCOC(=O)c1c(C)[nH]c(/C=C2\N=C(c3ccc[nH]3)C=C2OC)c1C`, for which the growth was 48.8% in the assay on NCI-H23 lung; 6.67% (active) in the assay on NCI-H226 lung; 82.7% in the assay with NCI-H322M lung; 54.2% in the assay with HOP-62 NSCLC; 13.3% in the assay on NCI-H460 lung; -12.6% (active) with HOP-92 NSCLC. In addition, the growth in the assay with NCI-H522 lung was 27.1%; in the assay with A549/ATCC NSCLC, 11%; with 786-0 renal, 11.3%; in the assay with COLO 205 colon it was 33.6%; in the assay with DU-145 prostate, 49.3%; in the assay on K-562 leukemia, 38.3%. The growth is 68.4% in the assay on MALME-3M melanoma; 46.6% in the assay on MDA-MB-231 breast; 32% with RXF 393 renal; 69.6% with SF-268 CNS; 68.7% in the assay on SF-295 CNS; 63.6% with SF-539 CNS. Besides, the growth was 86.1% with UACC-257 melanoma and -17.1% (active) in the assay with M14 melanoma.
In the case of `CC[C@]12C=CCN3CC[C@@]4(c5ccc(OC)cc5N(C)[C@H]4[C@@](O)(C(=O)OC)[C@@H]1OC(=O)CCCN1CCOCC1)[C@@H]32`, the growth with NCI-H23 lung was 106%; with NCI-H226 lung, 108%; in the assay on NCI-H322M lung, 106%; in the assay with HOP-62 NSCLC, 99.1%; in the assay with NCI-H460 lung it was 111%; in the assay with HOP-92 NSCLC, 94.5%. Also, the growth is 100% in the assay on NCI-H522 lung; 101% in the assay with A549/ATCC NSCLC; 96.9% in the assay on 786-0 renal; 108% with COLO 205 colon; 106% in the assay with DU-145 prostate; 100% in the assay with K-562 leukemia. The growth is 110% in the assay with MALME-3M melanoma; 115% in the assay on MDA-MB-231 breast; 114% in the assay with RXF 393 renal; 98.6% in the assay with SF-268 CNS; 104% in the assay on SF-295 CNS; 106% in the assay on SF-539 CNS. Moreover, the values for the growth in the assay with UACC-257 melanoma and with M14 melanoma were 104% and 103%, respectively.

The record behind these values is PubChem BioAssay (NCI).
